High-throughput results deposited in PubChem BioAssay by National Center for Advancing Translational Sciences (NCATS).
Compounds with a hit are over-represented: about 19% of the library has one in this group of screens.
KB-3-1 tox = kills parental KB-3-1 adenocarcinoma cells | KB-3-1 viability, CellTiter-Glo ATP luminescence, 72 h | AID 1347075 | hit rate 1.4% among 400,000 | Potency, µM (series often up to 46.1 µM), hits mostly cytotoxic; also: nearly all actives have a fitted effect of over 60% in size
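KB-3-1 cells, DMEM (no phenol red) + 10% FBS; compound by pin transfer, 72 h, 37 °C. Readout: CellTiter-Glo luminescence after 10 min. Data normalized, curve-fitted.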
HT1080 IDH1KD tx = HT-1080 IDH1 knockdown cell toxicity (counter line); Potency, µM (titrated, usually from 46.1 µM), usual class: cytotoxic; hit rate 2% among 360,000; AID 686971; HT-1080 IDH1 knockdown viability, ATP luminescence, 48 h
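In this qHTS, HT-1080 cells depleted of IDH1 are exposed for 48 h at 37 °C to compound titrations. Toxicity is scored from CellTiter-Glo luminescence, with DMSO as full viability and medium alone as none.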
DT40 TDP1 no CPT = qHTS for Inhibitors of human tyrosyl-DNA phosphodiesterase 1 (TDP1): qHTS in cells in absence of CPT; DT40 Tdp1-/- hTDP1 cells, no CPT, ATP luminescence, 48 h; Potency, µM (series often up to 46.2 µM), hits mostly inhibitors; hit rate 15% among 420,000; also: nearly all actives have a fitted effect of over 55% in size
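No-CPT arm: Tdp1-/-;hTDP1 DT40 cells (400/well) plus compounds, incubated ≥48 hr at 37 °C. Readout CellTiter-Glo luminescence.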
DT40 TDP1 CPT = growth inhibition of DT40 Tdp1-/-;hTDP1 cells with camptothecin (screen for TDP1 inhibitors); chicken DT40 Tdp1-/-;hTDP1 cells + 20 nM CPT, ATP luminescence, 48 h; Potency, µM (titrated, usually from 46.2 µM), actives largely listed as inhibitors; hit rate 12% among 420,000; AID 686979; also: nearly all actives have a fitted effect of over 55% in size
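Cell growth measured by CellTiter-Glo luminescence after a minimum 48 h, 37 C compound exposure with 20 nM CPT in Tdp1-knockout DT40 cells stably expressing hTDP1, seeded 400/well; qHTS titration format.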
HT1080NT lethal = kills 2HG-producing HT-1080-NT fibrosarcoma cells. HT-1080-NT fibrosarcoma viability, CellTiter-Glo ATP luminescence, 48 h. Potency, µM (series often up to 46.1 µM), most hits filed as cytotoxic. hit rate 1.6% among 360,000. AID 686970;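 also: NT is the 2HG producing partner of a matched IDH1 knockdown line; nearly all actives have a fitted effect of over 55% in size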
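HT-1080-NT; 750 cells/well; 5% FBS RPMI; 48 h compound, 37 degrees C; CellTiter-Glo luminescence; curve fitting and curve-class assignment.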
KB-V1 MDR tox = kills drug-selected multidrug resistant KB-V1 cells. KB-V1 MDR cells viability, CellTiter-Glo, 72 h. Potency, µM (doses to about 46.1 µM), most hits filed as cytotoxic. hit rate 3.4% among 400,000. AID 1347076; also: nearly all actives have a fitted effect of over 60% in size
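Cytotoxicity toward P-gp-expressing KB-V1 cells was determined as loss of CellTiter-Glo luminescence after 72 h at 37 degrees C. Compounds were tested in quantitative HTS format across a concentration range, with curves fitted to normalized data.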
Hits are given with their value; [ ] = another dose, or the depositor's remark. Calls follow the shape of the dose curve; as a rule, active = well fitted curve in the direction sought with a large enough effect; inconclusive = small, poorly fitted or top-dose-only effect, or another doubt; inactive = no such curve, though single readings can be large; an effect the other way counts as inactive or inconclusive.

`CN(C)c1cccc(C(=O)N2CCC(c3ccncc3)CC2)c1` gave KB-3-1 tox inconclusive, DT40 TDP1 no CPT inactive, DT40 TDP1 CPT 21µM and KB-V1 MDR tox inactive.
Screening CC(C)(C)C(=O)NCc1ccc(C(=O)CSc2nnc3n2CCCCC3)s1 returned KB-3-1 tox inactive, HT1080 IDH1KD tx inactive, DT40 TDP1 no CPT inactive, DT40 TDP1 CPT inactive, HT1080NT lethal inactive and KB-V1 MDR tox inactive.
`Cc1ccc2nc(N(Cc3cccnc3)C(=O)COc3ccccc3)sc2c1` gave DT40 TDP1 no CPT inactive and DT40 TDP1 CPT inconclusive.
`COc1ccc(S(=O)(=O)N(CCc2ccccc2)CC(=O)NCc2ccccc2)cc1OC` gave KB-3-1 tox inconclusive, DT40 TDP1 no CPT inconclusive, DT40 TDP1 CPT 16µM and KB-V1 MDR tox inconclusive.
CCOC(=O)C[C@@H]1OC2CCCCC2N1S(=O)(=O)c1ccc(C)cc1 (some centres not stated) was read as KB-3-1 tox inactive, HT1080 IDH1KD tx inactive, DT40 TDP1 no CPT inconclusive, DT40 TDP1 CPT 25.9µM, HT1080NT lethal inactive and KB-V1 MDR tox inconclusive.
`CC(C)N(Cc1nnc(-c2ccccc2Cl)o1)C(=O)COc1cccc(Cl)c1` gave KB-3-1 tox inactive, HT1080 IDH1KD tx inactive, DT40 TDP1 no CPT inconclusive, DT40 TDP1 CPT inactive, HT1080NT lethal inactive and KB-V1 MDR tox inconclusive.
Cc1ccc(CNC(=O)c2ccc(S(=O)(=O)Nc3c(C)n(C)n(-c4ccccc4)c3=O)cc2)cc1 was read as KB-3-1 tox inactive, HT1080 IDH1KD tx inactive, DT40 TDP1 no CPT 21µM, DT40 TDP1 CPT inconclusive, HT1080NT lethal inactive and KB-V1 MDR tox inactive.
For CC(C)c1ccc(NC(=O)CCc2ccccc2)cc1 the results were KB-3-1 tox inconclusive, HT1080 IDH1KD tx 5.8µM, DT40 TDP1 no CPT inconclusive, DT40 TDP1 CPT inconclusive, HT1080NT lethal inconclusive and KB-V1 MDR tox 7.3µM.
For CCOc1cc(/C=N/NC(=O)Cc2ccc(C(F)(F)F)cc2[N+](=O)[O-])c(Br)cc1OC the results were KB-3-1 tox inactive, HT1080 IDH1KD tx inactive, DT40 TDP1 no CPT inconclusive, DT40 TDP1 CPT inconclusive, HT1080NT lethal inactive and KB-V1 MDR tox inactive.
`CSC(=S)N/N=C(\C)c1ccc(Br)cc1` gave KB-3-1 tox inactive, HT1080 IDH1KD tx inactive, DT40 TDP1 no CPT 2.9µM, DT40 TDP1 CPT inconclusive, HT1080NT lethal inactive and KB-V1 MDR tox inactive.
CCCC(=O)N1c2nc(C(C)C)nn2C2(CCCCC2)[C@@H]2CCCC[C@@H]21 was read as DT40 TDP1 no CPT 9.2µM and DT40 TDP1 CPT 10.3µM.
CC(C)(C)S(=O)N1Cc2cc(C(=O)NCc3ccc(Oc4ccccc4)cc3)nc(-c3cccc(-c4cc5ccccc5o4)c3)c2[C@@H]1CCO (some centres not stated) was read as KB-3-1 tox inconclusive, HT1080 IDH1KD tx inconclusive, DT40 TDP1 no CPT inconclusive, DT40 TDP1 CPT inconclusive, HT1080NT lethal 23µM and KB-V1 MDR tox inconclusive.
Screening CCn1cc2nc(SCC(=O)Nc3ccc(OC)cc3OC)n(Cc3ccc(Cl)cc3)c(=O)c2n1 returned KB-3-1 tox inactive, DT40 TDP1 no CPT 18µM, DT40 TDP1 CPT 21µM and KB-V1 MDR tox inactive.
For CCOC(=O)[C@]12CCCC=C1N(Cc1ccccc1)C(=O)[C@H](CC(=O)N1CCCC1)C2 the results were KB-3-1 tox inactive, HT1080 IDH1KD tx inactive, DT40 TDP1 no CPT inconclusive, DT40 TDP1 CPT inactive, HT1080NT lethal inactive and KB-V1 MDR tox inconclusive.
Cc1cccc(OCCCCCNCCO)c1 was read as KB-3-1 tox inactive, HT1080 IDH1KD tx inactive[9.24 µM], DT40 TDP1 no CPT inactive, DT40 TDP1 CPT inactive, HT1080NT lethal inactive and KB-V1 MDR tox inactive.
C[C@@H](NCCc1ccc(O)cc1)[C@@H](O)c1ccc(O)cc1 was read as KB-3-1 tox inconclusive, HT1080 IDH1KD tx inactive, DT40 TDP1 no CPT inactive, DT40 TDP1 CPT inactive, HT1080NT lethal inactive and KB-V1 MDR tox inactive.
`COc1ccc(CCNC(=O)c2ccc3c(Cl)c4c(nc3c2)CCCC4)c(OC)c1` gave KB-3-1 tox inconclusive, DT40 TDP1 no CPT 18µM, DT40 TDP1 CPT 16µM and KB-V1 MDR tox inactive.
Screening CC1=C(C)/C(=N\OS(=O)(=O)c2ccccc2)C=CC1=O returned KB-3-1 tox 11.2µM, HT1080 IDH1KD tx 8.91µM, DT40 TDP1 no CPT 0.562µM, DT40 TDP1 CPT 0.562µM, HT1080NT lethal 7.08µM and KB-V1 MDR tox 15.8µM.
Screening CC(C)C(C)(C#N)NC(=O)COC(=O)C1CCN(S(=O)(=O)c2ccc3c(c2)OCCO3)CC1 (configuration not stated) returned KB-3-1 tox inactive, HT1080 IDH1KD tx inactive, DT40 TDP1 no CPT inactive, DT40 TDP1 CPT inactive, HT1080NT lethal inactive and KB-V1 MDR tox inactive.
Screening C[C@@H](NC(=O)[C@@H]1Cc2ccccc2CN1)C(=O)Nc1ccc2c(c1)OCCO2 returned KB-3-1 tox inactive, HT1080 IDH1KD tx inactive, DT40 TDP1 no CPT inconclusive, DT40 TDP1 CPT inconclusive, HT1080NT lethal inactive and KB-V1 MDR tox inactive.
For CCCc1nc2ccc(C)cn2c1Cc1ccccc1OC the results were KB-3-1 tox inactive, HT1080 IDH1KD tx 18.4µM, DT40 TDP1 no CPT 20.6µM, DT40 TDP1 CPT 20.6µM, HT1080NT lethal inconclusive and KB-V1 MDR tox inconclusive.
`CCOc1cccc(C(=O)Nc2ccc(S(=O)(=O)N(Cc3ccccc3)c3ccccc3)cc2)c1` gave KB-3-1 tox inactive, DT40 TDP1 no CPT 2.3µM, DT40 TDP1 CPT inconclusive and KB-V1 MDR tox inconclusive.
Screening CCc1nn2c(=O)cc(COC(=O)C3CCCCC3)nc2s1 returned KB-3-1 tox inactive, DT40 TDP1 no CPT inactive, DT40 TDP1 CPT inactive and KB-V1 MDR tox inconclusive.
Screening COc1ncnc2c1ncn2CCCN1CCN(Cc2cccc3ccccc23)CC1 returned KB-3-1 tox inactive, HT1080 IDH1KD tx inactive, DT40 TDP1 no CPT 23µM, DT40 TDP1 CPT inconclusive, HT1080NT lethal inactive and KB-V1 MDR tox inconclusive.
`Cc1ccc(N(Cc2cccs2)C(=O)COc2ccccc2[N+](=O)[O-])cc1` gave DT40 TDP1 no CPT 23µM and DT40 TDP1 CPT 21µM.
For Cc1ccc(CNC(=O)c2ccc(N3CCC4(CC3)CC(c3ccccc3)=NO4)c(N)c2)cc1 the results were KB-3-1 tox inactive, HT1080 IDH1KD tx inactive, DT40 TDP1 no CPT inconclusive, DT40 TDP1 CPT 2.6µM, HT1080NT lethal inactive and KB-V1 MDR tox inactive.
